Results published in the supplement of paper PMC6555819.

Each sequence was assayed on PPARg:RXRa 90nM:30nM, anti-RXR (NR concentration 90 nM, RXRa partner concentration 30 nM) (assay: PBM binding z-score (relative to random genomic background probes); higher = stronger binding; sequences stand for … in GC…GCGATTGACAGCGTAGAATGAAGG).
Outline: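 Scanned fluorescence from custom Agilent 4×180K protein-binding microarrays was regression-normalized. Binding z-scores use random background probes as reference. Ligand-free nuclear receptor dimers were incubated on the arrays for 1 h and detected with antibodies against each partner (one per run).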
Work on CAAACTAGCTCAAAGGTCAAAGTCGAGCCAACCA yielded a PBM binding z-score of 9.43. GGAACGAGGGCAAGTCGATAGCAGAGTTTGATGG was tested, and the PBM binding z-score was 0.116. In the case of CAGCGTAGGTCAGGGCCAGTATAGGAGGAACGTT, the PBM binding z-score is reported as 0.0961. Work on TATTGTAGATCAACAGGAGGTTAAGAAAGATCGA yielded a PBM binding z-score of 0.68. For CAGCCTAGGTCAGGGCCAATATAGGAGGAACGTT, the PBM binding z-score was 0.449. With CTCGAAAAGTCGTGCTCAGGTGAGTATACCAAAC the PBM binding z-score was -0.205. GCGATTGGGGCAAAGCAGGTTACCATAAGGTTGG gave a PBM binding z-score of 0.132. In the case of TCGTGTAGATCAACAGGAGGTTAAGAAAGATCGA, the PBM binding z-score is reported as 1.52. Sequence CCTATTAGTTTACCATAAGGGCAACCGAAGCTCG has a PBM binding z-score of 0.455. Sequence GCTAGTCGGTCAGTAAAAGGTCACACACCGGTCG has a PBM binding z-score of 4.01. TCTATTAGTTGAACGGCAACCGACGAGTCCGTTT showed a PBM binding z-score of 2.83. ATCTCTAAGTAACAAGTTCAGTGAAAGAGAGGAC showed a PBM binding z-score of 0.344. GCTAGTTGGTCAGTAAAAGGTCCCACACCGGTCG was tested, and the PBM binding z-score was -0.225. TCATATAGGTAAACGGTGAAAGTCGGTGTGGTAA showed a PBM binding z-score of 4.57. ACTAGTTGGTCAGCTGAGGTCACATACAATTCGG gave a PBM binding z-score of 1.17. With CGTCCAAGGTCATAGGAGGTCAGTGAGGACAGAT the PBM binding z-score was 4.86. TCATATAGGTAAATGCTAGGTGAAAGTGCGATCT was tested, and the PBM binding z-score was 3.81. Work on TCCAGTAGGTTAGGGGCATTCAGAATGGCGTCGA yielded a PBM binding z-score of 3.05. Sequence CTCGAAAGGTCGTGCTCAGGTGAGTAGACCAAAC has a PBM binding z-score of 2.88. Sequence CCTAGTAGGTCAGGAGGTCACACACCGGATATGA has a PBM binding z-score of 7.5. CAAACTAGGTCACGAAAGTTCAAAGTCGAATGAC showed a PBM binding z-score of 8.35. Sequence TCTTGTAGATCAAGGGTTAAGAAAGCCGAAGCCT has a PBM binding z-score of 7.18. Sequence TTACCAAGATGAGCTGAGGTCGTTGATCCAACTC has a PBM binding z-score of 0.66. CCTTACGGGTCAAGGTTATAGCGCGGGTGGTACG was tested, and the PBM binding z-score was 3.35. Sequence TAGTCTAGGTCATGGGCCAGTATACCACGCGAAC has a PBM binding z-score of 6. In the case of ATCTCTAGGTAAAAGTTCAGTCAATCCCGAGGAT, the PBM binding z-score is reported as 9.66. For AGTCAAAGTTCACTAGGGAACGTAAGATTCAGCT, the PBM binding z-score was 5.22. In the case of CGTCCAAGGTCATAGAAGGTCAGTGAAGACAGAT, the PBM binding z-score is reported as 4.36. In the case of CCAGACAGGTGACAGGTAACTCAGTCTGGTACGC, the PBM binding z-score is reported as 0.74. CTCGAAAGGTCGTGCTCACGTGAGTATACCAAAC gave a PBM binding z-score of 2.12. For TTACCAAGGTGAGCAGAGGTCGTTGATCCAACTC, the PBM binding z-score was 2.68. Sequence ATGTCTAGGTAAAGTTCAGTGAAAGATCGATAGA has a PBM binding z-score of 4.25. CCGACTGGGGCACAAAGGTTACCATACCATCCGG was tested, and the PBM binding z-score was 5.14. TATACAGGGTCAAAGGCCAGCGTACGAATGTCGA showed a PBM binding z-score of 7.51. CCTACTGGGCAATTCAGAGGTCATTGATCATATG gave a PBM binding z-score of 0.942. In the case of ACTATTAGTTGACTTGGGGCAACCGATACGACGC, the PBM binding z-score is reported as 0.389. CCGACTTGGGCAGAAAGGTTACCATACCATCCGG gave a PBM binding z-score of 0.892. Sequence GCTAGCACGCCATTTGGGTCACTCAATGACGGGC has a PBM binding z-score of 0.152. TCGAGTAGGTTAGGGGCATTCAAAATGGCGTCGA showed a PBM binding z-score of 1.69. Work on CCTCGGAGGACAGAAGGTCAGAGCCGTCCGCTTT yielded a PBM binding z-score of 0.277.
